Screening data as filed in PubChem BioAssay.
Only some compounds are listed: those with a hit (about 19% of all), similar ones and a draw of the others.
HT1080 IDH1KD tx = kills HT-1080 cells with IDH1 knockdown; Potency, µM (doses to about 46.1 µM), usual class: cytotoxic; 360,000 tested, 2% active; HT-1080 IDH1 knockdown viability, ATP luminescence, 48 h
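Luminescent ATP read-out (CellTiter-Glo, 10 min at room temperature) after 48 h compound exposure at 37 °C gave viability of IDH1-knockdown HT-1080 cells. Activity was normalised to DMSO and cell-free wells, then fitted as concentration-response curves.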
IL1B secr inh = blocks inflammasome-driven IL-1 beta release. AID 743279. 360,000 tested, 4.7% active. activity change, % at 57.5 µM. THP-1 LPS/ATP IL-1B secretion, AlphaLISA, 16 h; active compounds read low; in the data active = activity change below about -50%; inconclusive = mostly about -30% to -49%
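Secreted IL-1B measured by AlphaLISA bead assay after 16 h compound exposure of THP-1 cells; compounds (final up to 57.5 uM) added 1 h before LPS (250 ng/mL) and ATP (1.25 mM) stimulation; lower signal means less secretion.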
TDP1 cell noCPT = qHTS for Inhibitors of human tyrosyl-DNA phosphodiesterase 1 (TDP1): qHTS in cells in absence of CPT. AID 686978, 2013. 420,000 tested, 15% active. DT40 Tdp1-/- hTDP1 cells, no CPT, ATP luminescence, 48 h. Potency, µM (series often up to 46.2 µM), hits mostly inhibitors; also: nearly all actives have a fitted effect of over 55% in size
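Chicken DT40 Tdp1-/- cells complemented with human TDP1, screened without camptothecin (DMSO vehicle only), 400 cells/well. Compounds pin-transferred, cells incubated at 37 °C for at least 48 hr. Growth read as ATP-dependent luminescence (CellTiter-Glo, 30 min at RT).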
HT1080NT lethal = kills 2HG-producing HT-1080-NT fibrosarcoma cells; 360,000 tested, 1.6% active; HT-1080-NT fibrosarcoma viability, CellTiter-Glo ATP luminescence, 48 h; Potency, µM (doses to about 46.1 µM), usual class: cytotoxic; AID 686970;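 also: NT is the 2HG producing partner of a matched IDH1 knockdown line; nearly all actives have a fitted effect of over 55% in size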
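Read-out is CellTiter-Glo luminescence after 10 minutes at room temperature, following 48 hours' compound treatment of HT-1080-NT cells (750 cells/well, RPMI, 5% FBS, 37 degrees C).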
TDP1 cell CPT = DT40-hTDP1 cell growth loss with CPT. AID 686979. chicken DT40 Tdp1-/-;hTDP1 cells + 20 nM CPT, ATP luminescence, 48 h. 420,000 tested, 12% active. Potency, µM (top dose mostly 46.2 µM), hits mostly inhibitors; also: nearly all actives have a fitted effect of over 55% in size
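Chicken DT40 Tdp1-/- cells complemented with human TDP1, 400 cells/well, exposed to compounds plus 20 nM camptothecin for at least 48 h at 37 C; viability read as ATP content by CellTiter-Glo luminescence.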
Large screens that a line does not name were inactive. Unless noted, calls follow the shape of the dose curve; as a rule, active = well fitted curve in the direction sought with a large enough effect; inconclusive = small, poorly fitted or top-dose-only effect, or another doubt; inactive = no such curve, though single readings can be large; an effect the other way counts as inactive or inconclusive.

C/C(Sc1nnc(Cc2ccccc2)o1)=C(\O)c1ccccc1	TDP1 cell noCPT inconclusive, TDP1 cell CPT inconclusive
N#CCC(=O)Nc1ccc(C(=O)OCC(=O)c2ccc3c(c2)OCCO3)cc1	TDP1 cell noCPT 18µM, TDP1 cell CPT inconclusive
O=S(=O)(c1ccc(Br)cc1)N1CCCN(Cc2cccc(F)c2)CC1	IL1B secr inh -56, TDP1 cell noCPT inconclusive
O=C(COc1ccccc1F)N1CCCc2ccccc21	none
O=C(COC(=O)c1ccccc1SCC(=O)N1CCCC1)Nc1ccc(OC(F)F)cc1	TDP1 cell noCPT inconclusive
COc1ccc(CNC(=O)C[C@H]2C(=O)N(c3ccccc3)C[C@@H]2Cc2ccccc2)cc1	TDP1 cell noCPT inconclusive, TDP1 cell CPT inconclusive
COC(=O)c1cc(NC(=O)CN(c2ccccc2)S(=O)(=O)N(C)C)ccc1Cl	TDP1 cell noCPT 23µM, TDP1 cell CPT inconclusive (no result: HT1080 IDH1KD tx, IL1B secr inh, HT1080NT lethal)
O=C(COC(=O)c1cc(F)cc(F)c1)Nc1cccnc1Cl	none
COC(=O)[C@@]1(Cc2ccc(F)cc2)[C@H]2c3cc(C(=O)N4CCCC4)n(Cc4ccc(S(C)(=O)=O)cc4)c3C[C@H]2CN1C(=O)c1ccccc1	HT1080 IDH1KD tx inconclusive, TDP1 cell noCPT 18µM, TDP1 cell CPT inconclusive
C[C@H]1CN([C@@H](C)CO)C(=O)Cc2cc(NS(=O)(=O)c3cccs3)ccc2O[C@H]1CN(C)S(=O)(=O)c1cn(C)cn1	none
Cc1onc(-c2ccccc2Cl)c1C(=O)NC1C(=O)N2C1SC(C)(C)C2C(=O)O (stereo unspecified)	none (no result: HT1080 IDH1KD tx, IL1B secr inh, HT1080NT lethal)
CCC(=O)NC(c1ccccc1Cl)c1c(O)ccc2ccccc12 (stereo unspecified)	TDP1 cell noCPT inconclusive, TDP1 cell CPT 16µM
COc1ccc(/C(N)=N/OC(=O)CSc2ccccc2)cc1	IL1B secr inh -60
CC1CCCCC1NC(=O)CN1CCC(NC(=O)c2cccc(F)c2)CC1 (stereo unspecified)	none
C=CCN1C(=O)/C(=C2/Sc3ccc(OC)cc3N2C)SC1=Nc1ccccc1	TDP1 cell noCPT inconclusive, TDP1 cell CPT 8.2µM
O=C(Nc1ccc(O)c2c(=O)cc(-c3cccc(Cl)c3)oc12)c1ccc(F)cc1	TDP1 cell noCPT 13µM, TDP1 cell CPT inconclusive
CC(C)(Oc1ccc(Cl)cc1)C(=O)NCC(c1cccs1)N1CCOCC1 (stereo unspecified)	TDP1 cell noCPT 18µM, TDP1 cell CPT inconclusive
CC(C)CNC(=O)C1(C)CCCN1Cc1ccccc1OC(F)F (stereo unspecified)	TDP1 cell noCPT 23µM, TDP1 cell CPT 21µM
CN(C)/C=N/c1ncc(C(=O)c2ccc(-c3ccccc3)cc2)s1	IL1B secr inh -52, TDP1 cell noCPT inconclusive
CCS(=O)(=O)c1ccc2oc(Nc3ccc(C(C)C)cc3)nc2c1	TDP1 cell noCPT 23µM, TDP1 cell CPT 16µM
Cc1nc(C(=O)Nc2ccc(Cl)cc2)sc1C1(C)CC(c2cccc([N+](=O)[O-])c2)=NO1 (stereo unspecified)	TDP1 cell noCPT inconclusive, TDP1 cell CPT inconclusive
Cn1nc(C(=O)O)c(=O)n(C)c1=O	none
CCCCc1cc(=O)oc2cc(C)cc(OCC(=O)Nc3ccccn3)c12	none
CCOC(=O)N1C2=NC(C(=O)OC)=C(C(=O)OC)[C@@H]3N(C)c4ccccc4[C@]23C[C@H]1C(=O)OC	TDP1 cell noCPT 18.4µM, TDP1 cell CPT 16.4µM
COc1cccc(S(=O)(=O)N(C)C[C@H]2OCc3cnnn3CCCC(=O)N([C@H](C)CO)C[C@@H]2C)c1	none
Cc1cccc2cc(CN(CC3CCCO3)C(c3nnnn3Cc3ccco3)C(C)C)c(=O)[nH]c12 (stereo unspecified)	HT1080 IDH1KD tx inconclusive, IL1B secr inh -61, TDP1 cell noCPT 15µM, HT1080NT lethal inconclusive, TDP1 cell CPT 16µM
CCOC(=O)/C(C#N)=C/C=C1\C=Cc2ccccc2N1CC	IL1B secr inh inconclusive, TDP1 cell noCPT 23µM, TDP1 cell CPT 21µM
CCC(Oc1ccccc1)C(=O)Nc1cc(Cl)ccc1-n1cncn1 (stereo unspecified)	HT1080 IDH1KD tx inconclusive
C=CCOc1ccc(CN(C)CC(O)COc2ccc(CCC(C)=O)cc2)cc1 (stereo unspecified)	TDP1 cell noCPT 16.4µM, TDP1 cell CPT inconclusive
O=C(NNC(=O)c1cccs1)c1ccccn1	HT1080 IDH1KD tx inconclusive, TDP1 cell noCPT inconclusive, HT1080NT lethal inconclusive, TDP1 cell CPT 16µM
CCOC(=O)CN[C@@H](C(=O)N1CC[C@H]1C(=O)NCc1ccc(/C(N)=N/O)cc1)C1CCCCC1	none (no result: HT1080 IDH1KD tx, IL1B secr inh, HT1080NT lethal)
COc1ccc(Nc2cc(Cl)nc(N)n2)cc1OC	none
Cc1ccc(NC(=O)C(Nc2ccccc2)c2ccccc2)cc1 (stereo unspecified)	none
Cc1ccn2cc(CC(=O)O)nc2c1	none
CCc1ccc2c(c1)C(=O)c1ccccc1C2=O	none
Cc1ccc(NC(=O)CN2CCN(S(=O)(=O)c3ccc(C(C)C)cc3)CC2)cc1F	TDP1 cell noCPT inconclusive, TDP1 cell CPT 21µM (no result: HT1080 IDH1KD tx, IL1B secr inh, HT1080NT lethal)
CC1(C)Oc2ccc3ccc(=O)oc3c2/C(=C/Nc2ccccn2)C1=O	TDP1 cell noCPT inconclusive, TDP1 cell CPT inconclusive
Oc1ccc(N=Nc2ccccc2)o1	HT1080 IDH1KD tx 23.1µM, IL1B secr inh -89.9, TDP1 cell noCPT 13µM, HT1080NT lethal 16.4µM, TDP1 cell CPT 5.8µM
O=C(c1ccccc1)c1sc(N2CCOCC2)nc1-c1ccccc1	IL1B secr inh inconclusive, TDP1 cell noCPT inconclusive, TDP1 cell CPT inconclusive
CCOC(=O)c1ccc(NC(=S)N2CCN(S(C)(=O)=O)CC2)cc1	none
Cc1cc(N2CCN(C)CC2)ccc1NC(=O)c1ccc(-c2ccc(Cl)cc2)o1	HT1080 IDH1KD tx 23µM, IL1B secr inh inconclusive, TDP1 cell noCPT inconclusive, HT1080NT lethal 23µM, TDP1 cell CPT inconclusive
Cc1ccccc1-c1nc(CN2CCCC2c2ccc(F)cc2)c(C)o1 (stereo unspecified)	TDP1 cell noCPT 16µM, TDP1 cell CPT 21µM
CCCOC1CCCN(C(=O)c2cc(COc3ccc(-n4cncn4)cc3)on2)C1 (stereo unspecified)	TDP1 cell noCPT inconclusive, TDP1 cell CPT inconclusive
CCc1nc2c(OCc3ccc(F)cc3)cccn2c1N(C)C(=O)c1ccncc1	none
Cc1ccccc1NS(=O)(=O)c1ccc(C)c(NS(C)(=O)=O)c1C	none
C/C(Cc1ccccc1)=N\NC(=O)CNC(=O)Cc1ccccc1	none
CCc1cc2c(NCCC(=O)O)nc(C)nc2s1	none
CC(=O)Oc1ccc(C(=O)Nc2cccc(C(=O)c3cccc(NC(=O)c4ccc(OC(C)=O)cc4)c3)c2)cc1	HT1080 IDH1KD tx inconclusive, TDP1 cell noCPT 23µM, HT1080NT lethal inconclusive, TDP1 cell CPT inconclusive
Cc1ccc(-c2c(C#N)c(N)nc3c2CCCCC3)cc1	none
CCOC(=O)c1c(NC(=O)CSc2c[nH]c3ccccc23)sc2c1CCC2	HT1080 IDH1KD tx inconclusive, TDP1 cell noCPT 13µM, HT1080NT lethal inconclusive, TDP1 cell CPT inconclusive
O=S(=O)(NCCc1ccc(F)cc1)c1ccc(F)cc1Br	TDP1 cell CPT inconclusive
